Active and inactive are the calls of the source. Unless noted, how the calls were made is not given here.
Tests used:
[1] = compounds binding Alexa647 anti-His antibody – biochemical, small-molecule microarray, 635 nm fluorescence, artefact control for SMM control protein annotation, primary screen (AID 1128); settings: higher = more signal;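 further: score merges feature fluorescence with signal-to-noise for each printed compound spot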
[2] = test system: Human papillomavirus type 1a E7 protein (residues 1-88); test: HPV1a E7 small-molecule binders, primary screen, biochemical, small-molecule microarray, residues 1-88, 635 nm (AID 1129); settings: small-molecule microarray binding, fluorescence 635 nm; higher = more signal
[3] = target: Focal adhesion kinase 1 (Homo sapiens) (UniProt Q05397); test: PTK2 protein binding on printed compound slides – biochemical, small-molecule microarray, 635/667 nm fluorescence, BSA, DTT, primary screen (AID 1130); settings: 635 nm fluorescence, higher = more signal;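 further: composite of spot emission at 667 nm and signal to noise over triplicate slides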
Chain of Focal adhesion kinase 1 (Homo sapiens) (Q05397 whole entry, looked up): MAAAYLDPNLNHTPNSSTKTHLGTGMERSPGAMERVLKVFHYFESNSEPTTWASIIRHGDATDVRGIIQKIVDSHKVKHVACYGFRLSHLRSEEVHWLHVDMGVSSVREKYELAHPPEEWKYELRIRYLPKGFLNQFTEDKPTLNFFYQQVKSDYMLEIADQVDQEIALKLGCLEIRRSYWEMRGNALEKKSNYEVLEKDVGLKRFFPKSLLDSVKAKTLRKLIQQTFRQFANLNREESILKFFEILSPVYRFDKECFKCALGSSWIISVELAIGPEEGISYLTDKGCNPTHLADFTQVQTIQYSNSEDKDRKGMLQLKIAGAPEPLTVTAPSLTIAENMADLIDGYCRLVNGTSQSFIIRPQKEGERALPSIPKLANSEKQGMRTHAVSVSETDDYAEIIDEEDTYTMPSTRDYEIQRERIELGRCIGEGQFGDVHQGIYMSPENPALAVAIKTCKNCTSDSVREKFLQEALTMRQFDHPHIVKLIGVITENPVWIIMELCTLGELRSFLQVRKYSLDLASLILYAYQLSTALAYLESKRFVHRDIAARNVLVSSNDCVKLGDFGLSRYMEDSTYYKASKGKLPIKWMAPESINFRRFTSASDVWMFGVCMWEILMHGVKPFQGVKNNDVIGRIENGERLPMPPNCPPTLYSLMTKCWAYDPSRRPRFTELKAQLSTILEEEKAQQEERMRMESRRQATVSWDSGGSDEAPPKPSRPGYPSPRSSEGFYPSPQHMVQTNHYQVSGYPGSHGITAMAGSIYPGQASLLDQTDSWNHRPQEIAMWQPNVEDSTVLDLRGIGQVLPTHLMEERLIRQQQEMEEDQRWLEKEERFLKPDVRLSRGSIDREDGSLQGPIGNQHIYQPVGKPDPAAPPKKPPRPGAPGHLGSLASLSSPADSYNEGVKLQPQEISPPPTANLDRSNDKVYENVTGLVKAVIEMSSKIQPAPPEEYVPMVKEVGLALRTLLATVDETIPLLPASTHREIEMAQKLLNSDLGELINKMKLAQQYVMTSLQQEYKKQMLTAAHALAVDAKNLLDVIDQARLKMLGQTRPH

[4] = test system: Fibrinogen (Alexa647-labelled); test: Alexa647-fibrinogen binding to printed small molecules – biochemical, small-molecule microarray, 635/667 nm fluorescence, artefact control for SMM control-protein annotation, profiling panel (AID 1131); settings: fibrinogen-A647 binding fluorescence, higher = more signal;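 further: z-score merges 667 nm fluorescence with per-spot signal-to-noise over triplicate slides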
[5] = target: Follistatin (Homo sapiens) (UniProt P19883); test: FST protein binding to printed compounds – biochemical, small-molecule microarray, 635/667 nm fluorescence, primary screen (AID 1132); settings: 635 nm fluorescence, higher = more signal
Chain of Follistatin (Homo sapiens) (P19883 whole entry, looked up): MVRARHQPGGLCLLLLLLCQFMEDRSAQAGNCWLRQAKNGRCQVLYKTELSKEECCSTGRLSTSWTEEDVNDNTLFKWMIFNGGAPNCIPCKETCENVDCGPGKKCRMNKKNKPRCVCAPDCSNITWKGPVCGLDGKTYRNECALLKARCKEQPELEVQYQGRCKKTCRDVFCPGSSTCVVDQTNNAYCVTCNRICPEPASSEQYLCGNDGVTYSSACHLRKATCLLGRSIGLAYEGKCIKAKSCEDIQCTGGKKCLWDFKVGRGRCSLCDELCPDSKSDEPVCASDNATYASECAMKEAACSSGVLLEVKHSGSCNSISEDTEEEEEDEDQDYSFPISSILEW

[6] = target: Fibroblast growth factor 2 (Homo sapiens) (UniProt P09038); test: basic fibroblast growth factor binding to printed compounds – biochemical, small-molecule microarray, 635/667 nm fluorescence, primary screen (AID 1133); settings: FGF2, fluorescence 635/667, higher = more signal
Chain of Fibroblast growth factor 2 (Homo sapiens) (P09038 whole entry, looked up): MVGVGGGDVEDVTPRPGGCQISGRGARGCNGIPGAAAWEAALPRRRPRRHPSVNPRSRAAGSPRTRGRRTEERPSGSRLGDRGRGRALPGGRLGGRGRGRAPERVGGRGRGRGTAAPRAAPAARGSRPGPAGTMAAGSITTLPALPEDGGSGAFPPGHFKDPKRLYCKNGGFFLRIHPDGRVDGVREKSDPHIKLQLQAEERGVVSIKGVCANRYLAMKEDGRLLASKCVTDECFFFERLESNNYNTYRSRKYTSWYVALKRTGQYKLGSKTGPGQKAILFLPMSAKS

[7] = JC-1 mitochondrial potential readout, lung cancer cells – cell-based, A549, JC-1 fluorescence, basal, 24 h, 100 nL, profiling panel (AID 1138); settings: higher = more signal;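 further: A549 lung adenocarcinoma cells under basal conditions with no added stimulus; test concentration not given here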
Lefty1 = Lefty1 protein binding to printed compounds – biochemical, small-molecule microarray, 635/667 nm fluorescence, primary screen (AID 1139); settings: fluorescence 635/667, higher = more signal
[8] = test system: wheat germ agglutinin (Triticum aestivum), Alexa647-labelled; test: Alexa647-WGA lectin binding to printed small molecules – biochemical, small-molecule microarray, 635/667 nm fluorescence, artefact control for SMM control-protein annotation, profiling panel (AID 1140); settings: WGA-A647 binding, 635 nm fluorescence, higher = more signal;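 further: score merges 667 nm feature emission with signal to noise over triplicate slides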
[9] = target: Luciferin 4-monooxygenase (Photinus pyralis) (UniProt P08659); test: inhibition of purified Photinus pyralis luciferase – biochemical, luminescence, purified enzyme, 2006 set, primary screen (AID 1141); settings: purified firefly luciferase, SteadyGlo luminescence, 30 min; higher = more signal, called active from +8 up or from −8 down;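 further: cell-free assay with purified firefly luciferase at 100 ng per well in PBS; test concentration not given here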
Chain of Luciferin 4-monooxygenase (Photinus pyralis) (P08659 whole entry, looked up): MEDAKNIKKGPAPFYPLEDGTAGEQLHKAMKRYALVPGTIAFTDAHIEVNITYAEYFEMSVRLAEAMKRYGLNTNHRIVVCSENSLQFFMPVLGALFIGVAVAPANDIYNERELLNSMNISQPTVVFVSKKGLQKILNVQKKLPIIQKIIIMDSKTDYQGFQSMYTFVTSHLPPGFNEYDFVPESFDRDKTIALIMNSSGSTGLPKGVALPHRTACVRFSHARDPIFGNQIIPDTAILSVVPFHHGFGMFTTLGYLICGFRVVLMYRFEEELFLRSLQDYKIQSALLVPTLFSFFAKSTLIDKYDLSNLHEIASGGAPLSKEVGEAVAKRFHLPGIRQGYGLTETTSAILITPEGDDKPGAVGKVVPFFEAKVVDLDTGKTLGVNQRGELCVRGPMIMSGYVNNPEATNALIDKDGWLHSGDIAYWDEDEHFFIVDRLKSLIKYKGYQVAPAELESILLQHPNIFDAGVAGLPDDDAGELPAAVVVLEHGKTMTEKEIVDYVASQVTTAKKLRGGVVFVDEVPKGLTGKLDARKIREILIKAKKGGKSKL

[10] = test system: Wnt5a (protein binding on small-molecule microarray); test: small molecules binding Wnt5a protein – biophysical, small-molecule microarray, 635/667 nm fluorescence, primary screen (AID 1142); settings: 635 nm fluorescence, higher = more signal;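 further: fluorescence read at 667 nm with signal to noise per printed feature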
[11] = ATP-based viability of Huh7 replicon cells – cell-based, CellTiter-Glo luminescence, basal, 48 h, cytotoxicity control for HCV replication inhibitor project, primary screen (AID 1143); settings: higher = more signal, called active from +8 up or from −8 down;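 further: Huh7 hepatoma cells carrying a hepatitis C replication reporter with no stimulus; test concentration not given here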
[12] = Pseudomonas biofilm growth suppression – PAO1 strain, BacTiter-Glo luminescence, LB-PBS, primary screen (AID 1144); settings: P. aeruginosa PAO1 biofilm, 12 h, higher = more signal
[13] = basal CRE-LacZ reporter activity in PC12 – cell-based, unstimulated, primary screen (AID 1145); settings: no forskolin, luminescence, 4.5 h, higher = more signal, called active from +8 up or from −8 down
[14] = forskolin-driven CRE-LacZ activity in PC12 – cell-based, CRE-LacZ reporter, forskolin-stimulated, primary screen (AID 1146); settings: luminescence, 4.5 h, higher = more signal, called active from +8 up or from −8 down;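 further: PC12 cells with 6xCRE LacZ reporter stimulated by forskolin 10 µM; beta-galactosidase reporter signal reflecting CREB driven transcription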
[15] = target: Streptavidin (Streptomyces avidinii) (UniProt P22629); test: compounds binding control protein streptavidin – biophysical, small-molecule microarray, 635/667 nm fluorescence, artefact control for SMM compound annotation, primary screen (AID 1147); settings: higher = more signal;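 further: signal reflects streptavidin binding to arrayed compounds as a control protein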
Chain of Streptavidin (Streptomyces avidinii) (P22629 whole entry, looked up): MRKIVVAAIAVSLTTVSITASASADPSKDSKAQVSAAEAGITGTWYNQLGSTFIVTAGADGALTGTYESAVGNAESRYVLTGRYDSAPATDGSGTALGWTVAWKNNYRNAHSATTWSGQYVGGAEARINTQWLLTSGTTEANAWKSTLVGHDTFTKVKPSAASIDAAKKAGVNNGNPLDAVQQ

[16] = probe aInhba binding on compound microarray – biochemical, small-molecule microarray, 635/667 nm fluorescence, primary screen (AID 1148); settings: higher = more signal;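 further: score merges 667nm spot fluorescence with signal-to-noise for antibody binding to printed compounds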
Torsin-1A (Homo sapiens) [17] = target: Torsin-1A (Homo sapiens) (UniProt O14656); test: TOR1A wild-type binding on microarray – cell lysate, small-molecule microarray, lysate, 635/667 nm, primary screen (AID 1149); settings: COS7 hTOR1A-WT lysate, 635 nm fluorescence, higher = more signal
Chain of Torsin-1A (Homo sapiens) (O14656 whole entry, looked up): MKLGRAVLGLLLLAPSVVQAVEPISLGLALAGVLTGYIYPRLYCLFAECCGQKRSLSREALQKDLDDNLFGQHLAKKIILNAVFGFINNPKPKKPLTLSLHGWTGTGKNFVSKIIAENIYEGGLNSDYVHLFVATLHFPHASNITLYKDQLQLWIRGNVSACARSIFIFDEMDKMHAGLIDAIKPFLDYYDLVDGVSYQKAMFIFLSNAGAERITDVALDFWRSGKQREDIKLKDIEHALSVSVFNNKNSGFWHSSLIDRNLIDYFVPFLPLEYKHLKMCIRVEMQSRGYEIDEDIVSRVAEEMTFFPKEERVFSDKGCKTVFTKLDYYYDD

Torsin-1A (Homo sapiens) [18] = target: Torsin-1A (Homo sapiens) (UniProt O14656); test: torsin A mutant lysate binding on microarrays – cell lysate, small-molecule microarray, COS7 lysate, 635/667 nm fluorescence, primary screen (AID 1150); settings: COS7 hTOR1A mutant lysate, 635 nm fluorescence, higher = more signal;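 further: score pools 667 nm emission and signal to noise measuring lysate protein binding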
[19] = test system: Sonic hedgehog protein (Shh); test: Sonic hedgehog microarray binding compounds – biochemical, small-molecule microarray, 635/667 nm fluorescence, primary screen (AID 1151); settings: 635 nm fluorescence, higher = more signal;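 further: Shh protein binding to compounds spotted on small-molecule microarray slides; score combines spot fluorescence intensity with signal-to-noise across triplicate slides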

SMILES | composite z-score [1] | composite z-score [2] | composite z-score [3] | composite z-score [4] | composite z-score [5] | composite z-score [6] | z-score [7] | composite z-score (Lefty1) | composite z-score [8] | z-score [9] | composite z-score [10] | z-score [11] | z-score [12] | z-score [13] | z-score [14] | composite z-score [15] | composite z-score [16] | composite z-score (Torsin-1A (Homo sapiens) [17]) | composite z-score (Torsin-1A (Homo sapiens) [18]) | composite z-score [19]
CCCNC(=O)[C@@H]1c2ccccc2C(=O)N(c2ccc(C)cn2)[C@H]1c1ccc(CO)cc1 | 0.63 | -0.38 | 0.14 | -0.367 | 0.316 | 0.398 | -0.307 | -0.981 | -0.273 | 0.544 (inactive) | -0.108 | 0.62 (inactive) | 0.242 (inactive) | -0.412 (inactive) | 0.538 (inactive) | -0.372 | -0.108 | -0.291 | -0.397 | -0.013
CCCNC(=O)OC[C@H]1O[C@H](CCON=CC[C@@H]2C=C[C@H](OC(C)=O)[C@@H](COC(C)=O)O2)C=C[C@@H]1Oc1ccc(OC)cc1 | 0.731 | 0.535 | 0.474 | 0.733 | 0.461 | 0.693 | -1.16 | 0.561 | 0.462 | 0.985 (inactive) | 0.371 | 0.0377 (inactive) | 0.348 (inactive) | 0.345 (inactive) | 0.391 (inactive) | 0.0822 | -0.128 | -0.475 | 0.0275 | 0.535
CC(CCN1CCc2nc(-c3ccccc3)c(-c3ccccc3)cc2C1)=NO[C@H](C)c1cn([C@@H]2COC[C@H]2O)nn1 | 0.124 | 0.915 | 0.0127 | 0.717 | 0.438 | 0.0208 | 1.17 | 0.712 | 0.224 | -0.475 (inactive) | 0.0025 | -0.615 (inactive) | -0.733 (inactive) | 0.983 (inactive) | -0.258 (inactive) | -0.384 | 0.0183 | 1.01 | 1.11 | 0.572

From PubChem BioAssay
